In PubChem BioAssay AID1159580 (chemical genetic matrix, 2015):
Screen size: about 5,500 compounds; about 2,000 (36%) were called active. Another 18% or so got no clear call; they are omitted. Cut-off read from the data, not from the text of the source: active = normalized growth mostly below about 0.91 (no sharp cut-off); inconclusive = no clear call, values can overlap the other calls; inactive = mostly above about 0.92. The list shows a part of the results.

Assay: chemical genetic growth profiling, strain panel (AID 1159580);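 note: tested at 20 µM; growth read once vehicle control cultures reached saturation at 30 °C; 1 = growth at the plate median or of vehicle wells; lower values mean less growth of the strain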
Conditions: growth OD

Measured: normalized growth

CC1(C)CC[C@]2(C)CC[C@]3(C)C(=CCC4[C@@]5(C)CC[C@H](O)C(C)(C)C5CC[C@]43C)C2C1 (some centres not stated)
inactive: S. cerevisiae deletion strains, locus YJL187C, strain SWE1, stronger effect = lower value 1 | S. cerevisiae deletion strains, locus YJR066W, strain TOR1, stronger effect = lower value 0.993 | S. cerevisiae deletion strains, locus YKL009W, strain mrt4, stronger effect = lower value 0.988 | S. cerevisiae deletion strains, locus YKL068W, stronger effect = lower value 0.985 | S. cerevisiae deletion strains, locus YKL085W, strain MDH1 (second series), stronger effect = lower value 0.999 | S. cerevisiae deletion strains, locus YKL085W, strain MDH1, stronger effect = lower value 0.999 | S. cerevisiae deletion strains, locus YKL160W, strain elf1, stronger effect = lower value 0.987 | S. cerevisiae deletion strains, locus YKL190W, strain CNB1, stronger effect = lower value 1 | S. cerevisiae deletion strains, locus YKR001C, strain vps1, stronger effect = lower value 0.999 | S. cerevisiae deletion strains, locus YKR026C, strain gcn3, stronger effect = lower value 0.989 | S. cerevisiae deletion strains, locus YKR091W, strain srl3, stronger effect = lower value 0.993 | S. cerevisiae deletion strains, locus YLL001W, strain dnm1, stronger effect = lower value 0.987 | S. cerevisiae deletion strains, locus YLL026W, stronger effect = lower value 0.984 | S. cerevisiae deletion strains, locus YLL041C, strain sdh2, stronger effect = lower value 1.01 | S. cerevisiae deletion strains, locus YLR027C, strain aat2, stronger effect = lower value 0.98 | S. cerevisiae deletion strains, locus YLR039C, strain RIC1, stronger effect = lower value 1.02 | S. cerevisiae deletion strains, locus YLR058C, strain SHM2, stronger effect = lower value 1.01 | S. cerevisiae deletion strains, locus YLR102C, strain apc9, stronger effect = lower value 1.01 | S. cerevisiae deletion strains, locus YLR113W, strain HOG1, stronger effect = lower value 0.977 | S. cerevisiae deletion strains, locus YLR221C, strain rsa3, stronger effect = lower value 0.987 | S. cerevisiae deletion strains, locus YLR258W, strain gsy2, stronger effect = lower value 1.01 | S. cerevisiae deletion strains, locus YLR262C, strain YPT6 (second series), stronger effect = lower value 1.01 | S. cerevisiae deletion strains, locus YLR268W, strain sec22, stronger effect = lower value 1.03 | S. cerevisiae deletion strains, locus YLR320W, strain mms22, stronger effect = lower value 0.994 | S. cerevisiae deletion strains, locus YLR342W, strain FKS1, stronger effect = lower value 0.996 | S. cerevisiae deletion strains, locus YLR357W, strain rsc2, stronger effect = lower value 0.971 | S. cerevisiae deletion strains, locus YLR370C, strain arc18, stronger effect = lower value 0.999 | S. cerevisiae deletion strains, locus YLR371W, strain rom2, stronger effect = lower value 0.973 | S. cerevisiae deletion strains, locus YLR384C, strain iki3, stronger effect = lower value 0.967 | S. cerevisiae deletion strains, locus YLR418C, strain cdc73, stronger effect = lower value 0.994 | S. cerevisiae deletion strains, locus YML016C, strain PPZ1, stronger effect = lower value 1.01 | S. cerevisiae deletion strains, locus YML032C, strain rad52, stronger effect = lower value 0.991 | S. cerevisiae deletion strains, locus YML120C, strain ndi1, stronger effect = lower value 0.979 | S. cerevisiae deletion strains, locus YML124C, strain tub3, stronger effect = lower value 0.984 | S. cerevisiae deletion strains, locus YMR058W, strain fet3, stronger effect = lower value 0.988 | S. cerevisiae deletion strains, locus YMR078C, strain ctf18, stronger effect = lower value 0.994 | S. cerevisiae deletion strains, locus YMR125W, strain sto1, stronger effect = lower value 0.994 | S. cerevisiae deletion strains, locus YMR129W, stronger effect = lower value 0.991 | S. cerevisiae deletion strains, locus YMR205C, strain PFK2, stronger effect = lower value 1.01 | S. cerevisiae deletion strains, locus YMR223W, strain ubp8, stronger effect = lower value 0.992 | S. cerevisiae deletion strains, locus YMR231W, strain pep5, stronger effect = lower value 0.997 | S. cerevisiae deletion strains, locus YMR263W, strain SAP30, stronger effect = lower value 0.979 | S. cerevisiae deletion strains, locus YMR307W, strain GAS1, stronger effect = lower value 1.06 | S. cerevisiae deletion strains, locus YNL067W, strain RPL9B, stronger effect = lower value 0.973 | S. cerevisiae deletion strains, locus YNL071W, strain lat1, stronger effect = lower value 0.997 | S. cerevisiae deletion strains, locus YNL153C, strain GIM3, stronger effect = lower value 0.973 | S. cerevisiae deletion strains, locus YNL183C, strain NPR1, stronger effect = lower value 0.984 | S. cerevisiae deletion strains, locus YNL209W, strain ssb2, stronger effect = lower value 0.975 | S. cerevisiae deletion strains, locus YNL233W, strain BNI4, stronger effect = lower value 1.01 | S. cerevisiae deletion strains, locus YNL248C, strain rpa49, stronger effect = lower value 0.985 | S. cerevisiae deletion strains, locus YNL250W, strain rad50, stronger effect = lower value 0.963 | S. cerevisiae deletion strains, locus YNL271C, strain bni1, stronger effect = lower value 0.978 | S. cerevisiae deletion strains, locus YNL298W, strain CLA4, stronger effect = lower value 0.991 | S. cerevisiae deletion strains, locus YNL307C, strain MCK1, stronger effect = lower value 1 | S. cerevisiae deletion strains, locus YNL322C, strain KRE1 (second series), stronger effect = lower value 0.965 | S. cerevisiae deletion strains, locus YNR049C, strain mso1, stronger effect = lower value 0.987 | S. cerevisiae deletion strains, locus YNR052C, strain pop2, stronger effect = lower value 0.968 | S. cerevisiae deletion strains, locus YOL006C, strain TOP1, stronger effect = lower value 1.14 | S. cerevisiae deletion strains, locus YOL012C, strain htz1 1.39 | S. cerevisiae deletion strains, locus YOL147C, strain pex11, stronger effect = lower value 0.98 | S. cerevisiae deletion strains, locus YOR001W, strain rrp6, stronger effect = lower value 1 | S. cerevisiae deletion strains, locus YOR061W, strain CKA2, stronger effect = lower value 1.01 | S. cerevisiae deletion strains, locus YOR069W, strain VPS5, stronger effect = lower value 1.01 | S. cerevisiae deletion strains, locus YOR070C, strain gyp1, stronger effect = lower value 0.991 | S. cerevisiae deletion strains, locus YOR080W, strain dia2, stronger effect = lower value 0.998 | S. cerevisiae deletion strains, locus YOR083W, strain WHI5, stronger effect = lower value 1 | S. cerevisiae deletion strains, locus YOR106W, strain vam3, stronger effect = lower value 0.993 | S. cerevisiae deletion strains, locus YOR136W, strain idh2, stronger effect = lower value 0.994 | S. cerevisiae deletion strains, locus YOR144C, strain elg1, stronger effect = lower value 0.994 | S. cerevisiae deletion strains, locus YOR184W, strain ser1, stronger effect = lower value 1.02 | S. cerevisiae deletion strains, locus YOR231W, strain MKK1, stronger effect = lower value 1.01 | S. cerevisiae deletion strains, locus YOR265W, strain rbl2, stronger effect = lower value 0.996 | S. cerevisiae deletion strains, locus YOR270C, strain vph1, stronger effect = lower value 1.05 | S. cerevisiae deletion strains, locus YOR290C, strain snf2, stronger effect = lower value 0.989 | S. cerevisiae deletion strains, locus YOR316C, strain cot1, stronger effect = lower value 0.993 | S. cerevisiae deletion strains, locus YPL051W, strain arl3, stronger effect = lower value 1 | S. cerevisiae deletion strains, locus YPL078C, strain atp4, stronger effect = lower value 1.01 | S. cerevisiae deletion strains, locus YPL106C, strain sse1, stronger effect = lower value 0.961 | S. cerevisiae deletion strains, locus YPL240C, strain hsp82, stronger effect = lower value 0.988 | S. cerevisiae deletion strains, locus YPL241C, strain CIN2, stronger effect = lower value 0.992 | S. cerevisiae deletion strains, locus YPL256C, strain CLN2, stronger effect = lower value 1.03 | S. cerevisiae deletion strains, locus YPR119W, strain clb2, stronger effect = lower value 0.984 | S. cerevisiae deletion strains, locus YPR141C, strain kar3, stronger effect = lower value 0.971 | S. cerevisiae deletion strains, locus YPR163C, strain tif3, stronger effect = lower value 1 | S. cerevisiae deletion strains, locus YPR167C, strain met16, stronger effect = lower value 0.982 | S. cerevisiae deletion strains, strain wtn01, stronger effect = lower value 1.01 | S. cerevisiae strains, strain wild type, stronger effect = lower value 1.02
